G9a inh: G9a (human) methyltransferase inhibition. Q96KQ7. G9a H3K9 monomethylation, AlphaScreen, 2 h. Potency, µM (top dose mostly 102 µM), without a hit: at the highest dose activity, negative = inhibition, actives largely listed as inhibitors. 350,000 compounds, 8.8% hits; also: % is scaled to controls: 0 for no effect and ±100 for the full control effect; nearly all actives have a fitted effect of over 75% in size
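AlphaScreen read-out: biotin-H3K9 peptide (500 nM) methylation by 20 nM enzyme with 20 uM SAM, 2 h at room temperature after 15 min compound preincubation; anti-monomethyl H3K9 antibody plus donor/acceptor beads, 10 min dark.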
BAZ2B block: inhibitors of human BAZ2B bromodomain. Q9UIF8. AlphaScreen BAZ2B-H3K14Ac peptide displacement. Potency, µM (titrated, usually from 114 µM), for the others: top-dose activity change, negative = inhibition, hits mostly inhibitors. 360,000 compounds, 4.4% hits; also: % is scaled to controls: 0 for no effect and ±100 for the full control effect; nearly all actives have a fitted effect of over 60% in size
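AlphaScreen displacement of biotin-H3(5-23)K14Ac peptide (50 nM final) from BAZ2B (50 nM final) in PBS pH 7.4, 0.01% Tween-20; complex preformed 30 min RT, then compounds (top 110 uM) 30 min RT, beads 20 min dark.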
JMJD2A Tudor: blocks the human JMJD2A Tudor domain; O75164; Potency, µM (highest dose often 114 µM), without a hit: at the highest dose activity change, negative = inhibition, usual class: inhibitors; 390,000 compounds, 4.4% hits; AID 504339; AlphaScreen JMJD2A-Tudor / H3K4me3 peptide binding; also: % is scaled to controls: 0 for no effect and ±100 for the full control effect; nearly all actives have a fitted effect of over 50% in size
L3MBTL1 inh: inhibitors of human L3MBTL1. Q9Y468. AlphaScreen L3MBTL1–H3K9me1 peptide binding. Potency, µM (top dose mostly 57.1 µM), without a hit: top-dose activity, negative = inhibition, usual class: inhibitors. 230,000 compounds, 0.66% hits; also: % is scaled to controls: 0 for no effect and ±100 for the full control effect; nearly all actives have a fitted effect of over 60% in size
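AlphaScreen proximity signal between nickel-chelate acceptor and streptavidin donor beads (final 10 ug/mL) reports binding of 50 nM L3MBTL1 to 75 nM biotin-H3 K9me1 peptide; complex incubated with compounds 30 min at room temperature; cefsulodin titration as control.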
HP1b binding inh: blocks HP1-beta chromodomain binding to methylated histone tails | P83916 | AlphaScreen HP1-beta / biotin-H3K9me3 peptide binding | Potency, µM (series often up to 114 µM), inactives show at the highest dose activity change, negative = inhibition, usual class: inhibitors | 390,000 compounds, 0.56% hits | AID 540317; also: nearly all actives have a fitted effect of over 70% in size
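AlphaScreen: HP1-beta (50 nM) preformed 30 min with biotin-H3(1-18)K9me3 peptide (50 nM) in PBS pH 7.4, 0.01% Tween-20. Compound added for 30 min at RT, then streptavidin donor/nickel chelate acceptor beads (10 ug/mL) for 30 min.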
An asterisk follows results filed as active; [ ] = another dose, or the depositor's remark. In the library only some 11% were active in any assay of this set; here they are far more common. Calls follow the shape of the dose curve; as a rule, active = well fitted inhibition curve with a large enough effect; inconclusive = small, poorly fitted or top-dose-only effect; inactive = no such curve, though single readings can be large or run the other way. Potency is read from the fitted curve at half-maximal effect.

How did CN(C)S(=O)(=O)c1cccc(NC(=O)c2cccc(S(=O)(=O)N3CCCCC3)c2)c1 do in these assays?
G9a inh: 50.1µM*; BAZ2B block: 2.7%; JMJD2A Tudor: -20.7%; L3MBTL1 inh: -1.1%; HP1b binding inh: 15.6%

Results for O=C(CSc1ccc2c(c1)OCCO2)NCc1ccco1 ?
G9a inh: 50.1µM*; BAZ2B block: inconclusive; JMJD2A Tudor: -16.7%; L3MBTL1 inh: -6.3%; HP1b binding inh: 24.0%

Results for N#CC1=C2SCN(Cc3ccccc3)CN2C(=O)CC1c1cccs1 (stereo not given) ?
G9a inh: 2µM*; BAZ2B block: -14.4%; JMJD2A Tudor: -28.5%; L3MBTL1 inh: -16.1%; HP1b binding inh: -20.7%

What do the screens show for `CCOC(=O)c1cnn(-c2cccc(F)c2)c1C1CCNCC1`?
G9a inh: -49.9%[59 µM]; JMJD2A Tudor: -7.7%; HP1b binding inh: 24.5%

Results for COc1ccc(N2Cc3cccc(C(=O)Nc4ccc(F)cc4)c3C2=O)cc1 ?
G9a inh: 3.9%[59 µM]; JMJD2A Tudor: -25.7%; HP1b binding inh: 40.0%

How did CCOc1ccc2c(c1)nc(SCC(=O)c1ccc(Br)s1)n2C do in these assays?
G9a inh: 39.8µM*; BAZ2B block: -38.6%; JMJD2A Tudor: 39.8µM*; L3MBTL1 inh: -4.0%; HP1b binding inh: -21.3%

Results for CC(C)OC(=O)CN1C(=O)S/C(=C/c2ccc(N3CCCCC3)o2)C1=O ?
G9a inh: inconclusive; BAZ2B block: inconclusive; JMJD2A Tudor: inconclusive; HP1b binding inh: -13.8%

How did CC1=NN(c2ccccc2)C(=O)/C1=C\c1cc(C)n(-c2ccccc2)c1C do in these assays?
G9a inh: 3.55µM*; BAZ2B block: inconclusive; JMJD2A Tudor: -27.5%; L3MBTL1 inh: 0.0%; HP1b binding inh: inconclusive

What do the screens show for `COc1ccc(NC(=O)Nc2sc3nc4n(c(=O)c3c2C)CCC(C)CC4)cc1OC` (stereo not given)?
G9a inh: 1.4%[59 µM]; BAZ2B block: -4.4%; JMJD2A Tudor: -9.1%; HP1b binding inh: 17.9%

How did COc1ccc(/C=N/NC2=NCCCCC2)c(OC)c1 do in these assays?
G9a inh: 11.2µM*; BAZ2B block: -17.2%; JMJD2A Tudor: -10.9%; L3MBTL1 inh: -0.5%; HP1b binding inh: 26.7%

Results for COc1ccc(/C=N/NC(C)(C)C)c(OC)c1 ?
G9a inh: 12.6µM*; BAZ2B block: inconclusive; JMJD2A Tudor: -16.8%; L3MBTL1 inh: 0.2%; HP1b binding inh: 16.7%

How did CCc1nn(CC(=O)N2CCCCC2)c(=O)c2cc3sccc3n12 do in these assays?
G9a inh: 7.4%[59 µM]; BAZ2B block: 0.3%; JMJD2A Tudor: -4.7%; HP1b binding inh: 22.0%

Results for CC(C)c1ccc(NC2CCCN(C(=O)c3cnn(C(C)C)c3)C2)cc1 (stereo not given) ?
G9a inh: 57.9%; BAZ2B block: -2.9%; JMJD2A Tudor: -20.9%; HP1b binding inh: 12.4%

What do the screens show for `COC(=O)c1ccc(NC(=O)CN2CCCN(Cc3ccc(Cl)cc3)S2(=O)=O)cc1`?
G9a inh: 24.2%[59 µM]; BAZ2B block: -13.2%; JMJD2A Tudor: -18.5%; HP1b binding inh: 25.0%

What do the screens show for `CCOc1ccc(Cn2c(CNS(=O)(=O)c3ccc(C(C)(C)C)cc3)nc3cccnc32)cc1`?
G9a inh: 4.3%[59 µM]; BAZ2B block: -13.4%; JMJD2A Tudor: -16.1%; HP1b binding inh: 27.6%[57 µM]

How did O=C1N(C2CCCC2)C[C@@H]2C[C@@H](c3cccn3-c3nccs3)N3CCC[C@@]123 do in these assays?
G9a inh: 50.1µM*; BAZ2B block: -0.3%; JMJD2A Tudor: -19.2%; L3MBTL1 inh: -1.0%; HP1b binding inh: 10.6%

How did O=[N+]([O-])c1cc(CN2CCCCCC2)ccc1O do in these assays?
G9a inh: 14.0%; BAZ2B block: -22.6%; JMJD2A Tudor: -12.4%; L3MBTL1 inh: 0.1%; HP1b binding inh: 45.6%

Results for Cc1ccc(SC2=C(Sc3ccc(C)cc3)C(=O)c3ccccc3C2=O)cc1 ?
G9a inh: 2.82µM*; BAZ2B block: 3.55µM*; JMJD2A Tudor: 3.55µM*; L3MBTL1 inh: inconclusive; HP1b binding inh: 3.55µM*

How did O=C(COC(=O)c1ccccn1)Nc1cccnc1Cl do in these assays?
G9a inh: 28.2µM*; BAZ2B block: 79.4µM*; JMJD2A Tudor: inconclusive; L3MBTL1 inh: -3.7%; HP1b binding inh: -0.9%

From PubChem
